# Assay results as given in PubChem BioAssay (NCATS).
# Values without a mark were called inactive. No rule for the calls is given here.
# Test system: HIV-1 nucleocapsid protein NCp7 (binding to TG oligonucleotide)
# Experiment: HIV Nucleocapsid (AID 346);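 also: potency is for inhibitors that block NC binding and lower polarization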
# Conditions: HIV-1 NC / fluorescein-TGTGTGTG probe, fluorescence polarization
# Method in brief: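 10 nM TG4xF probe with 100 nM nucleocapsid protein in high-salt Hepes pH 7.5 (250mM NaCl) containing 1uM ZnCl2 and reducing agents. Compound inhibition of binding was read as fluorescein polarization after 1 hr at room temperature.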
# Potency is read from the fitted curve at half-maximal effect.
row,Structure (SMILES),Potency [µM]
1,CN1CCN(c2ncc3nc(-c4ccccc4)c(=O)n(Cc4ccc(F)cc4)c3n2)CC1,> 20
2,O=C(c1cc(C(F)(F)F)cc(C(F)(F)F)c1)N1CCC2(CC1)CN(Cc1ccncc1)C2,> 20
3,Cc1nc2cnc(N(C)C)nc2n(Cc2cccs2)c1=O,> 20
4,COCCn1c(=O)c(-c2cccc(Cl)c2)nc2cncnc21,> 20
5,O=C(c1cccc(F)c1)N1CCC[C@@]2(CCN(c3ccccc3)C2)C1,> 20
6,COc1cccc(Cn2c(=O)c(CCc3ccccc3)nc3cncnc32)c1,> 20
7,O=C(c1cc(C(F)(F)F)cc(C(F)(F)F)c1)N1CCC2(CC1)CCN(c1ccncc1)CC2,> 20
8,COc1cccc(Cn2c(=O)c(CCc3ccccc3)nc3cnc(OC)nc32)c1,> 20
9,CS(=O)(=O)N1CCC[C@@]2(CCN(C(=O)Nc3cccc(C#N)c3)C2)C1,> 20
10,O=c1c(-c2ccc(Cl)cc2)nc2cncnc2n1Cc1ccccc1,> 20
11,O=S(=O)(c1ccccc1)N1CCC[C@@]2(CCN(c3ccccc3)C2)C1,> 20
12,Cn1cc(-c2nc3cnc(OCc4ccccc4)nc3n(CCC#N)c2=O)c2ccccc21,> 20
13,COc1ccc2[nH]cc(CCNc3ncncc3-c3cccnc3)c2c1,> 20
14,Cc1nc2cnc(OCc3ccccc3)nc2n(Cc2ccc(F)cc2)c1=O,> 20
15,Cc1ccccc1-c1cncnc1Nc1ccccc1,> 20
16,COc1ccc(-c2nc3cnc(N4CCNCC4)nc3n(-c3ccc(OC)cc3)c2=O)cc1,> 20
17,CN(Cc1ccco1)c1ncnc2ccc(-c3ccccc3C#N)cc12,> 20
18,COc1cccc(Cn2c(=O)cnc3cnc(Oc4cccc(Cl)c4)nc32)c1,> 20
19,CC(=O)N1CCC2(CCN(Cc3ccc(C#N)cc3)CC2)CC1,> 20
20,N#Cc1cccc(-c2nc(Nc3ccccc3)c3ccccc3n2)c1,> 20

row,Structure (SMILES),Potency [µM]
1,O=C(Nc1ccccc1)N1CC[C@@]2(CCCN(C(=O)c3cc(C(F)(F)F)cc(C(F)(F)F)c3)C2)C1,> 20
2,COc1ncc2nc(-c3ccc(F)cc3)c(=O)n(C[C@H]3CCCO3)c2n1,> 20
3,Cc1ccccc1-c1cc(-n2ccnc2)ncn1,> 20
4,COc1ccc(-c2nc3cnc(OC)nc3n(-c3ccccc3)c2=O)cc1,> 20
5,COc1ccc(-c2nc3cnc(Oc4ccccc4)nc3n(Cc3cccs3)c2=O)cc1,> 20
6,O=C(Nc1ccccc1)N1CC[C@@]2(CCCN(C(=O)c3cccc(F)c3)C2)C1,> 20
7,COc1ccccc1CNc1ncncc1-c1cccnc1,> 20
8,COCC(=O)N1CCC2(CC1)CN(c1cccc(-c3ccccc3)c1)C2,> 20
9,Cn1c(=O)c(-c2cc(F)cc(F)c2)nc2cnc(Nc3ccccc3)nc21,> 20
10,COc1ccccc1CNc1nc(-c2cccnc2)nc2ccccc12,> 20
11,COc1cccc(-c2cncnc2N(C)Cc2ccco2)c1,> 20
12,COc1ccc(C(=O)N2CCC[C@@]3(CCN(Cc4cc(C(F)(F)F)cc(C(F)(F)F)c4)C3)C2)cc1,> 20
13,Cc1noc(C)c1-c1ccc2ncnc(NCc3ccccc3)c2c1,> 20
14,COCC(=O)N1CCC2(CC1)CN(Cc1cc(C(F)(F)F)cc(C(F)(F)F)c1)C2,> 20
15,CNc1nc(-c2ccoc2)nc2ccccc12,> 20
16,O=C(c1ccncc1)N1CCC[C@@]2(CCN(c3ccccc3)C2)C1,> 20
17,CN1CCN(c2ncc3nc(-c4cccs4)c(=O)n(Cc4ccc(F)cc4)c3n2)CC1,> 4
18,Cc1nc2cnc(Oc3cccc(Cl)c3)nc2n(CCC#N)c1=O,> 20
19,COc1ccc(-n2c(=O)c(-c3cc(F)cc(F)c3)nc3cnc(N4CCOCC4)nc32)cc1,> 20
20,COc1ccc(NC(=O)N2CC[C@@]3(CCCNC3)C2)cc1,> 20
